The values below come from the supplement of paper PMC5641865, “A screen for kinase inhibitors identifies antimicrobial imidazopyridine aminofurazans as specific inhibitors of the Listeria monocytogenes PASTA kinase PrkA” (The Journal of Biological Chemistry, 2017).

Structures are written as SMILES. ± gives the standard deviation of the averaged measurements.
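Note: End-point A600 read in BHI broth at 37 °C with 2% DMSO, inhibition computed as (1 − OD with compound plus ceftriaxone ÷ OD with ceftriaxone only) × 100.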

This experiment has as its system Listeria monocytogenes 10403S. Kind of experiment: growth inhibition relative to ceftriaxone-alone control; higher = stronger potentiation of ceftriaxone growth inhibition. The note with it: 10 µM; ceftriaxone 1 ug/ml; 12 h.
For the compound `CN1CCN(c2ccc3nc(-c4c(N)c5c(F)cccc5[nH]c4=O)[nH]c3c2)CC1` [Dovitinib Dilactic Acid (TKI258 Dilactic Acid)], the growth inhibition came out at 33.4 ± 20%.
Take `NS(=O)(=O)c1ccc(-c2ccc3c(NC(=O)C4CC4)n[nH]c3c2)cc1`: the growth inhibition was -10.8 ± 16%.
Then `O=C(O)c1ccc(Nc2ncc3c(n2)-c2ccc(Cl)cc2C(c2c(F)cccc2F)=NC3)cc1`, with 91.3 ± 3.5%; and `COc1cc(N2CCN(C(C)C)CC2)ccc1Nc1nc(Nc2ccc(F)cc2C(=O)NC[C@@H](O)CO)c2cc[nH]c2n1`, with 5.09 ± 0.17%; and `Cc1ccc(NC(=O)CC2CC2)cc1-c1ccc(C(=O)NCC2CC2)cc1`, with -0.462 ± 0.33%.
Then `CC1=C(C(=O)Nc2ccc3[nH]ncc3c2)C(c2ccc(F)cc2)NC(=O)N1` (configuration not stated), with 2.29 ± 1.7%; and `COc1ccc(-c2coc3ncnc(N)c23)cc1`, with 8.14 ± 12%; and `CC(C)(C)c1cnc(CSc2cnc(NC(=O)C3CCNCC3)s2)o1`, with 29.5 ± 24%.
Regarding `O=C1Nc2ccc(I)cc2C1=Cc1cc(Br)c(O)c(Br)c1`, the growth inhibition is 36.9 ± 6%.
Then `COc1cc(Nc2nccc(Nc3ccc4c(C)n[nH]c4c3)n2)cc(OC)c1OC`, with -7.71 ± 14%; and `CCn1c(-c2nonc2N)nc2c(C#CC(C)(C)O)ncc(OC3CCNCC3)c21`, with 77 ± 1.4%.
Then `O=C(O)c1ccc2c(c1)nc(Nc1cccc(Cl)c1)c1ccncc12` [CX-4945 (Silmitasertib)], with 76.2 ± 9.6%; and `O=S(=O)(CCOCc1ccc(-c2ccc3ncnc(Nc4ccc(OCc5cccc(F)c5)c(Cl)c4)c3c2)o1)c1ccccc1`, with -11.6 ± 11%; and `CCCCOc1c(C(=O)c2c(F)cc(C)cc2F)c[nH]c2nncc1-2`, with -6.78 ± 8.6%.
Then `C[C@@H](Oc1cc(-n2cnc3ccc(CN4CCN(C)CC4)cc32)sc1C(N)=O)c1ccccc1C(F)(F)F`, with 88.5 ± 8.4%; and `O=C(Cc1ccc(-c2ccc(OCCN3CCOCC3)cc2)cn1)NCc1ccccc1`, with 33.6 ± 8.5%; and `Cc1nnc(-c2cccc(-c3ccc(C(=O)NCC4CC4)cc3)c2)o1`, with 3.5 ± 10%.
As for `COc1cc2c(N3CCN(C(=O)Nc4ccc(OC(C)C)cc4)CC3)ncnc2cc1OCCCN1CCCCC1` [Tandutinib (MLN518)], the growth inhibition stood at 32.3 ± 18%.
Then `c1ccc(-c2n[nH]cc2-c2ccnc(-c3ccc(OCCN4CCOCC4)cc3)c2)nc1`, with -1.77 ± 9.5%; and `COc1ccc(Nc2ncc(-c3ccccc3)o2)cc1OC`, with 10.7 ± 3.4%.
Then `O=C(Nc1ccc(OC(F)(F)F)cc1)c1sccc1NCc1ccnc2ccccc12`, with 35.9 ± 3.9%; and `Cc1ccc(C(=O)Nc2ccc(CN3CCN(C)CC3)c(C(F)(F)F)c2)cc1C#Cc1cnc2cccnn12`, with 94.4 ± 3.5%.
